Our source for the sensor-assay potency score (higher = more potent) values is the OligoGym collection.
Note: reference of the scale not given here.

The target of one assay is C8B. Put plainly: pooled miR-30 sensor sort-seq; sequence = guide strand. The conditions noted are these: shRNA.
In turn, TTTGCCTACAGACACACCCAGA gave a sensor-assay potency score (higher = more potent) of -0.947.

With TTGACTTCCGCATGGTCTGTTG, the sensor-assay potency score (higher = more potent) is -0.312.

For TAACACAGTCTTCGACTTCCTT, the sensor-assay potency score (higher = more potent) was -0.392.

Turning to TAATATAGTGTTTGCCTCGATC, the sensor-assay potency score (higher = more potent) was -0.751.

In turn, TTTTAGTATGAGAGAATCGTTT showed a sensor-assay potency score (higher = more potent) of -0.743.

With TTCCTTCTGGAACTCCTCCAGT, the sensor-assay potency score (higher = more potent) was -0.414.

As to TAGCTTTCCACATTGTAGGGCT, the sensor-assay potency score (higher = more potent) was found to be 0.376.

For TATTTTAAAACCAAAACTGAAA, the sensor-assay potency score (higher = more potent) is -1.26.

As for TAACTCTCTGAAGGAACTCGTA, the sensor-assay potency score (higher = more potent) is -1.02.

Sequence TTACACACCTTCCTGTCTGTGC had a sensor-assay potency score (higher = more potent) of 0.539.

Turning to TAGGGCTTCCTAAACCTCGTGT, the sensor-assay potency score (higher = more potent) stood at 0.733.

The sequence TAAAACCAAAACTGAAACCAGA came in with a sensor-assay potency score (higher = more potent) of -0.722.

In turn, TTTATTTTAAACAGCTTGCATG came in with a sensor-assay potency score (higher = more potent) of -0.469.

Turning to TTGTTGACTGCATTTGACCCAA, the sensor-assay potency score (higher = more potent) was -0.397.

Regarding TTTAGTATGAGAGAATCGTTTG, the sensor-assay potency score (higher = more potent) was -0.791.

Take TAGTATGAGAGAATCGTTTGGT: the sensor-assay potency score (higher = more potent) is 0.49.

Take TTCTACAGTTTGCTTCATCTGA: the sensor-assay potency score (higher = more potent) was -0.199.

Sequence TTGCCCTTGCATGAACTCCAGG had a sensor-assay potency score (higher = more potent) of -1.15.

For TTTGTCTTGTCTTACGTCTTCC, the sensor-assay potency score (higher = more potent) is -0.213.

As to TAAGAGTATAATCTCCTCTCTC, the sensor-assay potency score (higher = more potent) worked out at 0.0444.

A further assay has as its target C8orf37. Described as above. The following applies: shRNA.
Consider TAATTTGTGAAATTCTGGCATG, for which the sensor-assay potency score (higher = more potent) is -0.39.

TTCTTCTTTATCAACTTTGCTT yielded a sensor-assay potency score (higher = more potent) of -0.238.

TAAGACTGTCAAGATCATCTTC registered a sensor-assay potency score (higher = more potent) of 0.587.

TTTAACTGCTACAAGTTGGGGA returned a sensor-assay potency score (higher = more potent) of 0.583.

With TTGATGAGGTAAGATCAGCTAT, the sensor-assay potency score (higher = more potent) was -0.469.

In turn, TCTTCTTTATCAACTTTGCTTT displayed a sensor-assay potency score (higher = more potent) of -0.627.

TTATAATACATGATCTTCCTTA came in with a sensor-assay potency score (higher = more potent) of 0.582.

The sequence TTAAATGTTTCTGTTGATCTGA had a sensor-assay potency score (higher = more potent) of 0.482.

Sequence ATATTGTGCATAACATTGCTTT showed a sensor-assay potency score (higher = more potent) of -0.312.

TTAATTTGTGAAATTCTGGCAT had a sensor-assay potency score (higher = more potent) of 0.766.

Sequence TTGCTTTGAGTTGATGAGGTAA registered a sensor-assay potency score (higher = more potent) of -0.541.

On to TACATGATCTTCCTTAGTCCAT, for which the sensor-assay potency score (higher = more potent) was -0.774.

A further assay deals with C8orf86. Described as above. The following applies: shRNA.
Sequence TTGAAGAAACCACAGATGCGAG gave a sensor-assay potency score (higher = more potent) of -0.899.

TTGCTTCTAATCAACTCCTCAG gave a sensor-assay potency score (higher = more potent) of -0.327.

The sequence TAATTCAGGAGTTCTGGGCGGG had a sensor-assay potency score (higher = more potent) of 0.0945.

Regarding TTGGCTCTTTGGAACTGCCTGT, the sensor-assay potency score (higher = more potent) is -0.109.

TAATCAACTCCTCAGCTGGGAG returned a sensor-assay potency score (higher = more potent) of -1.02.

Consider TTCTAATCAACTCCTCAGCTGG, for which the sensor-assay potency score (higher = more potent) is -0.81.

TTTGTCTCTCTGTTCGCTGCTC gave a sensor-assay potency score (higher = more potent) of -0.0258.

The sequence TCTTTGTCTCTCTGTTCGCTGC came in with a sensor-assay potency score (higher = more potent) of -0.625.
